This note sets out measurements from ChEMBL document CHEMBL3988442, “University of Dundee, Small-Polar-MMV Screening Library” (2021).

For some of these results: Results with a measured potency or affinity are listed apart.

Design in all cases: scale not given: direction of the effect not stated beside the values
For assay [1], the target named is Protein translocase subunit SecA (Escherichia coli (strain K12)) (UniProt P10408). Nature of the assay: Assay to Identify E. coli SecA ATPase Inhibitors. It counts as functional. The following applies: 30 µM.
Protein translocase subunit SecA (Escherichia coli (strain K12)), sequence (P10408 whole entry): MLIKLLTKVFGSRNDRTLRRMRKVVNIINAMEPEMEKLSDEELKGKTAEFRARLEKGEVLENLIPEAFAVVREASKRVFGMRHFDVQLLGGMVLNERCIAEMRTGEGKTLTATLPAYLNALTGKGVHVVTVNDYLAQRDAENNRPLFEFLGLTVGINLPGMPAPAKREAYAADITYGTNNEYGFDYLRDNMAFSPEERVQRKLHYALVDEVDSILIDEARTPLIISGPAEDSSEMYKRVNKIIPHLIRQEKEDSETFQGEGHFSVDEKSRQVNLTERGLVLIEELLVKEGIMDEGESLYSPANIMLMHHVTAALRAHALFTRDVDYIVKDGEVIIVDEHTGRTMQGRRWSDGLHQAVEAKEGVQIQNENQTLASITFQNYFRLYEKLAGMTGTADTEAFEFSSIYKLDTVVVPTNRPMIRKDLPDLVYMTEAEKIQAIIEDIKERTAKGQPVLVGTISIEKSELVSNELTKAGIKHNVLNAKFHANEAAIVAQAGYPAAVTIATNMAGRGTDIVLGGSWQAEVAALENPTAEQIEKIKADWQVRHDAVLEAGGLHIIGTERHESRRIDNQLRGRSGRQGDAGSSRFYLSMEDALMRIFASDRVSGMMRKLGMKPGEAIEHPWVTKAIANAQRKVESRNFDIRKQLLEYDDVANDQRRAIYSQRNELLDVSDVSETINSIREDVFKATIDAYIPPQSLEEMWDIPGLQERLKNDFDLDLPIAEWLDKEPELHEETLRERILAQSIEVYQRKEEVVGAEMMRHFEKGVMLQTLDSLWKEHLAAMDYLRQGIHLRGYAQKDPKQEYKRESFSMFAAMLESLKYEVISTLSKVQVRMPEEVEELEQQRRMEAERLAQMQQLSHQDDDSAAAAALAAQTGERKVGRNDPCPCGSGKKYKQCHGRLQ
In assay [2] the target is T1, Ubiquitin-activating enzyme e1, putative (Leishmania donovani (strain BPK282A1)) (UniProt E9BSI1).
T1 sequence (whole entry): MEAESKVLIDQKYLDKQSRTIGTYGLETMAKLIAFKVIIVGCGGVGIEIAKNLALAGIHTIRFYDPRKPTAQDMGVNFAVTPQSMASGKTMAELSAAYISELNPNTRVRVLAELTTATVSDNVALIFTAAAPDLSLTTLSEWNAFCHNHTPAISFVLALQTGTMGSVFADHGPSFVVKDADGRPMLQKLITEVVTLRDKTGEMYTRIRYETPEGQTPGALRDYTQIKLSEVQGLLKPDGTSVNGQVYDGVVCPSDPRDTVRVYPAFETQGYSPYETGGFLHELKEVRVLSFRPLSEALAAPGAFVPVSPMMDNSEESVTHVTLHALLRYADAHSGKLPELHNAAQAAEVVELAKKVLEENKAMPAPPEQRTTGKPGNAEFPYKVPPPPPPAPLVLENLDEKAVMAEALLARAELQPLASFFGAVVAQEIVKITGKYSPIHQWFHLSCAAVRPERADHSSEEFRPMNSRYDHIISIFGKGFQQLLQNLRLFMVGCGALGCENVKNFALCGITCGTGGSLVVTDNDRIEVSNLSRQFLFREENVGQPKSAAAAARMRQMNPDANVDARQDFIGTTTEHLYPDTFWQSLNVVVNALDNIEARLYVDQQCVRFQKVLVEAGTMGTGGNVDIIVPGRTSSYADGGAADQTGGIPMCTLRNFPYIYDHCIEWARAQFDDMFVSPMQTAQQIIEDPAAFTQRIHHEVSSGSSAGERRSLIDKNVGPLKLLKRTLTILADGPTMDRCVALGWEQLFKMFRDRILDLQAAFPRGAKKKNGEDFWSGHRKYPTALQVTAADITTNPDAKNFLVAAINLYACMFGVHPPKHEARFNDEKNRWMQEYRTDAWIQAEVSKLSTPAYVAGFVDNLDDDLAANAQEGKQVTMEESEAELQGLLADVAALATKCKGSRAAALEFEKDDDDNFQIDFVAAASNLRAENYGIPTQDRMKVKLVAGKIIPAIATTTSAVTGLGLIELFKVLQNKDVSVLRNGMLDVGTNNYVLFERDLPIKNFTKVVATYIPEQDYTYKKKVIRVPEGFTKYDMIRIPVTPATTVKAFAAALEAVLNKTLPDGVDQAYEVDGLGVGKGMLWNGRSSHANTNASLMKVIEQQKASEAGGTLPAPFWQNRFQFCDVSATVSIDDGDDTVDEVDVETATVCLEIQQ
Nature of the assay: Leishmania donovani Ubiquitin Activating Enzyme (LdE1). It counts as functional. As to conditions: 30 µM.

Assay [3] concerns the target AMP-activated protein kinase, AMPK (Homo sapiens) (UniProt P54646+O43741+P54619+Q9UGJ0+Q9Y478+Q13131+Q9UGI9). Nature of the assay: AMP-dependent Kinase enzyme assay. An in vitro enzyme assay that detects ADP turnover that is directly proportional to AMPK activity. This uses naive AMPK that is activated during the assay with MK-8722. The following applies: 30 µM. Format: functional.

The target of assay [4] is Sialic acid-binding Ig-like lectin 9 (Homo sapiens) (UniProt Q9Y336). Nature of the assay: Hs-Siglec9 ALPHAscreen SOP 20170721. The following applies: 10 µM. In general terms: Alpha assays give light when donor and acceptor beads are brought close together.
Sialic acid-binding Ig-like lectin 9 (Homo sapiens), sequence (Q9Y336 whole entry): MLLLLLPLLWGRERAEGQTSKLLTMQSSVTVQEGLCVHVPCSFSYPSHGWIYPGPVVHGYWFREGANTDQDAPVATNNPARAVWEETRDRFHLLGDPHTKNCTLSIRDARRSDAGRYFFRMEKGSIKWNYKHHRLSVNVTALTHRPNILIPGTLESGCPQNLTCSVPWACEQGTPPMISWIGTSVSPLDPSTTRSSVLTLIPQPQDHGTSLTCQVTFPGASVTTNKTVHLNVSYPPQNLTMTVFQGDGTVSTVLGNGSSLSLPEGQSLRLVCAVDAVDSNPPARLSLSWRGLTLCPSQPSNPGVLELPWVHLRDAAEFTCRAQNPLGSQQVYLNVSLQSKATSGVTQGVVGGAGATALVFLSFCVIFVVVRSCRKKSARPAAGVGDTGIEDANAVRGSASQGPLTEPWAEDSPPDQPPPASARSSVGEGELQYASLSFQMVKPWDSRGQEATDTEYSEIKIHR
Another assay deals with Trypanosoma cruzi. Nature of the assay: Trypanosoma cruzi phosphomannomutase and mannose-1-phosphate guanylyltransferase assay. Format: functional. As to conditions: 10 µM.
For assay [5], the target named is T2, Arginase-2, mitochondrial (Homo sapiens) (UniProt P78540).
T2 sequence (whole entry): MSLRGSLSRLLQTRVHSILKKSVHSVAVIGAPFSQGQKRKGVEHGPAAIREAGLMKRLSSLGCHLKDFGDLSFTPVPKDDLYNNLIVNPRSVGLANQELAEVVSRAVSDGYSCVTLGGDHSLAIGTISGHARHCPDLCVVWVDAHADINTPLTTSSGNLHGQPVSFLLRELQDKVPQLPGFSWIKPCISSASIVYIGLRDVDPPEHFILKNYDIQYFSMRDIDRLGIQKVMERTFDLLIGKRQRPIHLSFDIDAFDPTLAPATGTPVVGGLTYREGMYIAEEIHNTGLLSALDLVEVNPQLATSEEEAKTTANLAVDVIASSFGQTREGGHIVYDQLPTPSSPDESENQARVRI
Nature of the assay: in vitro enzyme assay to detect the production of urea directly proportional to the activity of Arginase II. Note: in the data most compounds retested in dose-response had high values. It counts as functional. The following applies: 33.3 µM.

Assay [6] has as its target T3, Proteasome subunit beta (Trypanosoma cruzi) (UniProt O96673).
T3 sequence (whole entry): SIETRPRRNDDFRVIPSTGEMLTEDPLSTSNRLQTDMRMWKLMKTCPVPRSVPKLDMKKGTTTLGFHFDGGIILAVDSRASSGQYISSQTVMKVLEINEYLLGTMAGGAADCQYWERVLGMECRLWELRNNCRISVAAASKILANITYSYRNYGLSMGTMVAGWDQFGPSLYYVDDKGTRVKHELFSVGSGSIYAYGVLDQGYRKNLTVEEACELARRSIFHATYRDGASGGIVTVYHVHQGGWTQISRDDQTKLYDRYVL
Nature of the assay: Trypanosoma cruzi proteasome chymotrypsin-like activity (TcProtChymo) assay. Note: in the data most compounds retested in dose-response had high values. Format: functional. The following applies: 9.37 µM.

The next assay is filed under the species Homo sapiens. Nature of the assay: To identify inhibition of the IFN signalling (Jak-Stat) pathway via expression of an eGFP reporter gene under the control of an IFN-stimulated response element (ISRE) containing MxA promoter. As to conditions: 30 µM. It counts as functional.
Assay [7] addresses T4, Tyrosyl-tRNA synthetase, putative (Trypanosoma cruzi (strain CL Brener)) (UniProt Q4DSP6).
T4 sequence (whole entry): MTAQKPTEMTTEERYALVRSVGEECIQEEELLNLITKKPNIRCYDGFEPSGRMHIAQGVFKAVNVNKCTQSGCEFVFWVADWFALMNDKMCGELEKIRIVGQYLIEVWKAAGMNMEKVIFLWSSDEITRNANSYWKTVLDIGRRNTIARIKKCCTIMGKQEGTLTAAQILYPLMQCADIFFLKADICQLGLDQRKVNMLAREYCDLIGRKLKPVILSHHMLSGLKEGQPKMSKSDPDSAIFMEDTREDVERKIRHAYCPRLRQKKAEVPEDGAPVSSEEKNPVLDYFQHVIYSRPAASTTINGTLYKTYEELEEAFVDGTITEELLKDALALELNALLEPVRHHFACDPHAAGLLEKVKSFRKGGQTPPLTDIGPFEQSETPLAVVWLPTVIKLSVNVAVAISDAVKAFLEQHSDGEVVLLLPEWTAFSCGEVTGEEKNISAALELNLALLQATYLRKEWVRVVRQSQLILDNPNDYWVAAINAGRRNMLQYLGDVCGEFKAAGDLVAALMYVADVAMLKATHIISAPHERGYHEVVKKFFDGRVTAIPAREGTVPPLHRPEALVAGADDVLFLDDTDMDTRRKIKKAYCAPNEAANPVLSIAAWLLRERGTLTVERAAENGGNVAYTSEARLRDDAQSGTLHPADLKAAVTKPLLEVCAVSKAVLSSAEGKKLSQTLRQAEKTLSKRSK
Nature of the assay: Trypanosoma cruzi tyrosyl tRNA synthetase (TcYRS) _High Tyrosine SOP. Note: in the data most compounds retested in dose-response had high values. Format: functional. The following applies: 30 µM.

Assay [8] has as its target T4, Tyrosyl-tRNA synthetase, putative (Trypanosoma cruzi (strain CL Brener)). Nature of the assay: Trypanosoma cruzi tyrosyl tRNA synthetase (TcYRS) SOP. As to conditions: 30 µM. Format: functional.
The target in assay [9] is Chromo domain-containing protein 1 (Saccharomyces cerevisiae (strain ATCC 204508 / S288c) (Baker's yeast)) (UniProt P32657). Nature of the assay: ScCHD-1 Enzyme Inhibition Assay. Note: in the data most compounds retested in dose-response had high values. Format: functional. The following applies: 30 µM.
Chromo domain-containing protein 1 (Saccharomyces cerevisiae (strain ATCC 204508 / S288c) (Baker's yeast)), sequence (P32657 whole entry, the tested form may be a part): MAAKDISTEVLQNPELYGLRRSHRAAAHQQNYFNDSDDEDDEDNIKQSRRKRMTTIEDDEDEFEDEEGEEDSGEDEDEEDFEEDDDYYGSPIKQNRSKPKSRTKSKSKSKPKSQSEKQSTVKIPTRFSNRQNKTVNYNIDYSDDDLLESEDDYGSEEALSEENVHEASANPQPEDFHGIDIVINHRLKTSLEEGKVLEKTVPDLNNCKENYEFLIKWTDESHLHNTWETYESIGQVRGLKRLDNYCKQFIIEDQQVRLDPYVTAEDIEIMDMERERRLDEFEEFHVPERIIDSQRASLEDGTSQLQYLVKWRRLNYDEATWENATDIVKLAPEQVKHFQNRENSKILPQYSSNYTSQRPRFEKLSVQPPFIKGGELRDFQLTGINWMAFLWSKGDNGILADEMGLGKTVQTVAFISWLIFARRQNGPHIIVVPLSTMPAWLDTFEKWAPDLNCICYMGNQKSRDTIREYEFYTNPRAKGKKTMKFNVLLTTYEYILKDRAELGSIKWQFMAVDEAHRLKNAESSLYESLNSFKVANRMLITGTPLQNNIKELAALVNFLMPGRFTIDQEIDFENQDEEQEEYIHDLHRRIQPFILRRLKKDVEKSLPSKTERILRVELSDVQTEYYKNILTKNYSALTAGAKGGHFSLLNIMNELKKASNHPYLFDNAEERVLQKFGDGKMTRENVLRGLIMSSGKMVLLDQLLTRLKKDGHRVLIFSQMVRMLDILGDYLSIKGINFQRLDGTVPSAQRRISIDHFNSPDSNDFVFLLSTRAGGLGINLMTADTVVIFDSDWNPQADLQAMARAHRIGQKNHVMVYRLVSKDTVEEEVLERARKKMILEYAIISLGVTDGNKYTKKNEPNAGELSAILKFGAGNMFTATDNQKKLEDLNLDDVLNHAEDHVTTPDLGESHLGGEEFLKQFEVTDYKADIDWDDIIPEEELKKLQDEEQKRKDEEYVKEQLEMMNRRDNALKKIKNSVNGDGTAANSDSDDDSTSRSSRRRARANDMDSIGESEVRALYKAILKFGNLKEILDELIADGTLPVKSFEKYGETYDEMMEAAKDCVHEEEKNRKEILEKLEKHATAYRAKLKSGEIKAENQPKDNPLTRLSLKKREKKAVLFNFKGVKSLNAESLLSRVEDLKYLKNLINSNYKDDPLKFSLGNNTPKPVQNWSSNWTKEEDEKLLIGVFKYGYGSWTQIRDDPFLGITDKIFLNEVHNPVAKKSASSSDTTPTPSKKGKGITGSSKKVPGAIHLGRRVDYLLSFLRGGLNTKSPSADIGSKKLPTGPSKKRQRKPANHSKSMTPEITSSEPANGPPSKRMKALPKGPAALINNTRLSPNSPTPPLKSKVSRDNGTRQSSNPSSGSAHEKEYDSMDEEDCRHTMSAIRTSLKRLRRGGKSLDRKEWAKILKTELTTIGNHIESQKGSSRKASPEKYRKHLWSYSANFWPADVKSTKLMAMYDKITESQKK

With `CCOC(=O)CCC(=O)NC(C)c1ccc(NC(=O)CC)cc1` (stereo not drawn), the Percent Effect is -1.67% in [1]; 7.89% in [2]; 2.06% in assay [3]; -5.73% in assay [4]; -1.66% in the assay on Trypanosoma cruzi; 1.18% in assay [5]. For the same compound, the Percent Effect is 9.88% in assay [6]; 6.92% in the assay filed under Homo sapiens; 6.38% in assay [7]; 13% in [8]; -3.37% in [9].

Turning to `CCOC[C@H]1CC[C@H]2[C@H](CCN2C(=O)c2ccncc2F)O1`, the Percent Effect in assay [1] was -2.56%; in [2], 2.7%; in assay [3], 3.1%; in [4], -3.88%; in the assay on Trypanosoma cruzi, 1.07%; in assay [5], 3.72%. Further, the Percent Effect in [6] was 5.92%; in the assay filed under Homo sapiens it was -17.8%; in assay [7] it was 2.15%; in assay [8] it was 3.7%; in assay [9], -2.81%.

Turning to `CC(NC(=O)NCC1(N2CCCCC2)CCCCC1)c1nncn1C` (stereo not drawn), the Percent Effect in assay [1] was -6.18%; in [2] it was 18.4%; in assay [3] it was -2.65%; in [4], 0.417%; in the assay on Trypanosoma cruzi, 1.03%; in assay [5] it was 0%. Also, the Percent Effect in assay [6] is -0.931%; in the assay listed under Homo sapiens it was 5.56%; in [7], 9.36%; in assay [8] it was 18.5%; in assay [9], -6%.

For the compound `CC(=O)N1CCCN(C(=O)NCCc2ccc(Cl)s2)CC1`, the Percent Effect is -2.98% in [1]; -1.27% in [2]; 2.05% in [3]; 0.11% in assay [4]; 2.97% in the assay with Trypanosoma cruzi; -4.95% in assay [5]. The Percent Effect in assay [6] was 6.35%; in the assay listed under Homo sapiens, 15.8%; in assay [7], 3.12%; in [8], 7.59%; in assay [9], 7.14%.

Turning to `CN1CCCCC1c1ncc2c(n1)CCN(Cc1ccccc1Cl)C2` (stereo not drawn), the Percent Effect was 1.96% in assay [1]; -13.3% in assay [2]; 4.6% in [3]; 2.83% in assay [4]; 3.74% with Trypanosoma cruzi; 2.56% in assay [5]. For the same compound, the Percent Effect in assay [6] is 18.9%; in the assay listed under Homo sapiens, -3.83%; in assay [7], 19.1%; in [8], 14.1%; in [9] it was 1.52%.

Consider `CC(=O)N(Cc1ncc(C(C)C)o1)C1CCN(CCn2cccn2)C1` (stereo not drawn), for which the Percent Effect in assay [1] was 0.67%; in [2] it was 10.8%; in [3], -13.2%; in [4], 0.985%; in the assay on Trypanosoma cruzi it was 2.69%; in assay [5], 0.924%. The Percent Effect in assay [6] was 18.9%; in the assay filed under Homo sapiens it was -1.48%; in assay [7], 14.8%; in assay [8] it was 1.22%; in assay [9], -4.25%.

As for `Cc1ccccc1CNC(=O)Cc1c(C)nc2cc(=O)[nH]n2c1C`, the Percent Effect in assay [1] is -2.72%; in assay [2], 13.2%; in assay [3], -32.1%; in [4], 17.4%; with Trypanosoma cruzi, 4.13%; in [5] it was -4.21%. Besides, the Percent Effect in assay [6] is 4.18%; in the assay listed under Homo sapiens, 2.25%; in [7], 9.31%; in assay [8], 17.1%; in [9], -11.1%.

With `CCc1nc(CN2CCCC(NCc3ncc(C(C)(C)C)o3)C2)no1` (stereo not drawn), the Percent Effect is -1.05% in [1]; 18.2% in assay [2]; 2.6% in assay [3]; -6.25% in assay [4]; 1.27% in the assay on Trypanosoma cruzi; 1.05% in assay [5]. In addition, the Percent Effect is 22.6% in [6]; -1.65% in the assay filed under Homo sapiens; 12.4% in assay [7]; 35.3% in [8]; -24.7% in [9].
